The experiment relates to PPARg:RXRa (NR concentration 180 nM, RXRa partner concentration 90 nM). As to the kind of experiment: PBM binding z-score (relative to random genomic background probes); higher = stronger binding; sequences stand for … in GC…GCGATTGACAGCGTAGAATGAAGG
The essentials: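 Each nuclear receptor dimer, without ligand, was incubated for 1 h on custom Agilent 4×180K protein-binding microarrays. Binding was detected with antibodies against each partner (one per run), and scanned fluorescence was regression-normalized. The binding z-scores are referenced to random human genomic background probes.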
The sequence GATACAGGGTCAGCTAGAGGCCTGAGTATGGAAA came in with a PBM binding z-score of 3.02.

Sequence CTCGAAAGGTCGTGCTCAGGTGAGCATACCAAAC gave a PBM binding z-score of 3.03.

CGTCCAAGGTCAAAGGTCAGTGAGGAGATGACGG yielded a PBM binding z-score of 10.8.

The sequence GATGCTAGGTCAACTGATGGTCAGCTAAAGCTCG gave a PBM binding z-score of 2.79.

AGATTGAGGTTATTAAGATCAGGGAATTGCGGTC came in with a PBM binding z-score of 1.08.

For the sequence CGTCCAAGGCCAATGCTAGGTCAGTGAAAGCATT, the PBM binding z-score is -0.45.

The sequence GAAACAGGGTCAAGGCCAGAGTACGCGTATTGAT had a PBM binding z-score of 6.82.

Sequence CCGCCTAGGTCAGGGCCAGTATAGGAGGAACGTT displayed a PBM binding z-score of 0.674.

CCGAGTAGGTTAGGGGGCATTCAGGCAACGGTGA had a PBM binding z-score of 6.67.

On to ACTCGGAGGACAACGGTCAGAGCTACGCCAGTGA, for which the PBM binding z-score came out at 0.852.

For the sequence CGTCAAAGTTCAACTAAGGTAACGTACAGCACGC, the PBM binding z-score amounted to 5.21.

Sequence GCGACTGGGGCATCAGCAGGTTACAATAACTTAA gave a PBM binding z-score of 1.02.

In turn, TCTCGGAAGACACGAAAGGTCAGAGCTCGACATC showed a PBM binding z-score of 0.772.

Consider TCGAGAAGGTTAGTCGGGGCATTCAGCCAACATA, for which the PBM binding z-score stood at 0.00646.

The sequence AGAATGAGGTTATACGTAGATCAGGGAGGAAAGT came in with a PBM binding z-score of 1.85.

With ATATGTAGGTTATCGGGCCATTCAGTTTGCGCAT, the PBM binding z-score stood at 5.22.

For the sequence TATACAGGGTAAAAGGCCAGAGTACGAATGTCGA, the PBM binding z-score came to 3.63.

The sequence CCTGCTAGGTAAATGGTCAGCTAAAGCAGCTCGC gave a PBM binding z-score of 0.476.

In turn, TCTAATTGGTCAAAGGTCACACACTCGAAATGCG came in with a PBM binding z-score of 10.7.

In the case of TCATATAGGTTAATGCTAGGTGAAAGTCCGATCT, the PBM binding z-score worked out at 2.14.

Consider TAGCCTAGGTCAGATCGGCCCAGTATACGCTATA, for which the PBM binding z-score worked out at 1.07.

Turning to CAAACTAGGTAACAGAGGTCAAAGTCCGTGCGTA, the PBM binding z-score came out at 6.67.

The values above are taken from the supplement of paper PMC6555819.
